# PubChem BioAssay
# The source made the active and inactive calls.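 The calls were made as follows, unless noted: active = fluorescence slope higher than the sample average by over 3 SD (cut at about -0.22 in these data, passing the limit was not always enough); inactive = the rest.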
# Key:
# [1] = inhibitors of TNFa-induced NFkB p65 translocation, primary screen, imaging, HUVEC, MLSMR starter and 10KST1 sets (AID 438;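 active = inhibition above 20% together with a positive visual image hit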;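 also: compound added about 3h40 before a 20 min TNFalpha stimulation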;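 as to inhibition: signal is the nuclear over cytoplasmic p65 intensity ratio per well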); conditions: HUVEC TNFa-induced p65 nuclear translocation; cell count: measured here: nuclei count (cytotoxicity indicator), at 2.08 µM; inhibition: at 2 µM, stronger effect = higher value, 0% TNFa-plus-vehicle, 100% no-TNFa wells
# [2] = inhibitors of mutant huntingtin aggregation, primary screen, imaging, exon1htt(103Q)mCFP cells, high-content imaging (AID 483;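 active = visual image review flags a hit and inhibition of aggregation exceeds 20%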;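 also: compound exposure lasted 3 days before fixation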;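 as to nuclei count: percent of the per-plate median nuclei count of sample wells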); conditions: exon1htt(103Q)mCFP cell line, aggregate imaging, at 2 µM; inhibition of aggregation: stronger effect = higher value; nuclei count: measured here: cell count, toxicity
# [3] = inhibitors of E-selectin induction by TNFa, primary screen, imaging, HUVEC, immunofluorescence, MLSMR starter and 10KST1 sets (AID 487;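 active = visually confirmed hit in the image check and inhibition above 20%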;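 as to inhibition: signal is fraction of cell area covered by stained E-selectin grains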;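 as to nuclei count: 100% = median nuclei count of all wells on the same plate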); conditions: HUVEC TNFalpha-induced E-selectin immunofluorescence imaging, at 2 µM; inhibition: stronger effect = higher value; nuclei count: measured here: cell number, toxicity
# [4] = biological target: Voltage-gated potassium channel subunit beta-2 (Rattus norvegicus) (UniProt P62483); assay: KvBeta enzyme negative modulators, primary screen, biochemical, NADPH fluorescence (AID 622); conditions: recombinant KvBeta, 4-cyanobenzaldehyde reduction, at 10 µM, stronger effect = higher value;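 also: slope of raw intensity against log time taken from 70 to 1610 s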
# Chain of Voltage-gated potassium channel subunit beta-2 (Rattus norvegicus) (P62483 whole entry, looked up): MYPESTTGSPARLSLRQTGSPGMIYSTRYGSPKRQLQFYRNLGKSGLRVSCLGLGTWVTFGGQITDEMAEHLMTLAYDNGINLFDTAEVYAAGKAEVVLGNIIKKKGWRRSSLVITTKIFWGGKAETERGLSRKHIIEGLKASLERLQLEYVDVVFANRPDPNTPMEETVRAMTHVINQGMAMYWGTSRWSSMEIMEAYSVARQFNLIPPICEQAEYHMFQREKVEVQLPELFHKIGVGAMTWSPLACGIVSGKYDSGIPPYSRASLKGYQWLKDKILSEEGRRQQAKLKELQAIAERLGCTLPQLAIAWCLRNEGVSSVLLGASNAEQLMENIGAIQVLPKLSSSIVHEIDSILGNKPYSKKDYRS
# [5] = biological target: Voltage-gated potassium channel subunit beta-2 (Rattus norvegicus) (UniProt P62483); assay: KvBeta positive modulators, primary screen, biochemical, NADPH fluorescence (AID 623;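 active = NADPH fluorescence slope more negative than the mean of all samples by about 3 SD, 99.7% confidence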;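 also: fluorescence intensity change per second fitted from 20 to 320 s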); conditions: Recombinant KvBeta, NADPH fluorescence decrease slope, 10 min; at 10 µM; stronger effect = lower value
# [6] = biological target: Alpha-2C adrenergic receptor (Homo sapiens) (UniProt P18825); assay: modulators of alpha2C/GIRK thallium flux, primary screen, cell-based, HEK293 alpha2C/GIRK1/2 (AID 624;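 active = fluorescence slope after compound addition differing from the mean of all screened samples at 99.7% confidence, in either direction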;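 also: slope of fluorescence ratio to pre-addition baseline per second over 15 to 24 s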); conditions: thallium flux BTC fluorescence, at 10 µM, actives lie on both sides
# Chain of Alpha-2C adrenergic receptor (Homo sapiens) (P18825 whole entry, looked up): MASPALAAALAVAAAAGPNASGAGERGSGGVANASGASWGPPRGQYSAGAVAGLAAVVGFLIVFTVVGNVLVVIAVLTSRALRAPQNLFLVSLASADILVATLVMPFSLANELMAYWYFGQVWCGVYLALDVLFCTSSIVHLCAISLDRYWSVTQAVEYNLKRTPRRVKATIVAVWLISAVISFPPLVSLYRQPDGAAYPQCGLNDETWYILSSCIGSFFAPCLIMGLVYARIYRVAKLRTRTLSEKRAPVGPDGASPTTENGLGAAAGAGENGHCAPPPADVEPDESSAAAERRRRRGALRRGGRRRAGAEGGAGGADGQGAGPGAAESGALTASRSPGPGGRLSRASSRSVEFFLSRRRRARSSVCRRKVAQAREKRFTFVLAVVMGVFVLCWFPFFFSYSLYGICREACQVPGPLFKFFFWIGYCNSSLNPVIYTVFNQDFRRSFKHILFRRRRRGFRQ
# [7] = inhibitors of Sendai virus-induced IRF3 signaling, primary screen, TLR/RLR signaling modifier project, cell-based, Sendai virus stimulus, luciferase, 10K MLSCN set (AID 602276;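 active = inhibition at or above 50% at 10 µM; inactive = inhibition below 50%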;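 also: firefly luciferase from ISG56 promoter only with Renilla not read in this screen; 0% = Sendai virus plus DMSO and 100% = medium plus DMSO without virus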); conditions: HEK293 RL24 IRF3 luciferase reporter, at 10 µM, stronger effect = higher value
# [8] = inhibitors of poly I:C-induced TLR3 signaling, primary screen, cell-based, poly I:C stimulus, luciferase, 10K MLSCN set (AID 602277;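 active = inhibition of the reporter signal at or above 50%; inactive = inhibition below 50%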); conditions: HEK293-TLR3 RL24 IRF3 luciferase reporter, at 10 µM, stronger effect = higher value
Structure (SMILES),cell count [1],inhibition [1],inhibition of aggregation [2],nuclei count [2] [%],inhibition [3],nuclei count [3] [%],fluorescence slope [4],NADPH fluorescence slope [5],slope [6],inhibition [7],inhibition [8]
COc1nc(C)ccc1-c1noc(-c2ccncc2)n1,255,7% (inactive),-7.3% (inactive),36.4,-40% (inactive),130,-0.468 (inactive),-1.8e-06 (inactive),0.00545 (inactive),-26% (inactive),-82.9% (inactive)
Cc1cc(C)n2cc(CSc3nnnn3C)nc2n1,532,-36.9% (inactive),9.5% (inactive),106,36.6% (inactive),65.8,-0.256 (inactive),-4.3e-06 (inactive),0.00505 (inactive),15.1% (inactive),19.7% (inactive)
CCCCc1cc(=O)oc2cc(OCC(=O)N(CC)CC)c(Cl)cc12,586,0% (inactive),-3.9% (inactive),102,-56.9% (inactive),123,-0.596 (inactive),7.2e-08 (inactive),0.00654 (inactive),12.5% (inactive),30.7% (inactive)
CCc1nc(SCC(=O)NCc2ccco2)c2c3c(sc2n1)CCCC3,586,-2.1% (inactive),14.8% (inactive),85.9,-21.9% (inactive),116,-0.466 (inactive),-1.1e-05 (inactive),0.00647 (inactive),15.3% (inactive),20.6% (inactive)
O=C(Nc1ccc(Br)c2cccnc12)c1ccc(Cn2cc(Cl)cn2)o1,357,9.8% (inactive),10.4% (inactive),94.8,-76.7% (inactive),99.5,-0.519 (inactive),-3.6e-05 (inactive),0.00614 (inactive),-9.8% (inactive),-11% (inactive)
Nc1nnc(SCc2cc3c(cc2Cl)OCO3)s1,379,7.6% (inactive),-3.1% (inactive),110,-30.6% (inactive),111,-0.477 (inactive),-6.6e-05 (inactive),0.00689 (inactive),0.13% (inactive),9.87% (inactive)
COc1ccc(C(=O)Nc2ccc(S(=O)(=O)NC(C)=O)cc2)cc1,568,2.4% (inactive),21.1% (inactive),92.1,9.3% (inactive),107,-0.494 (inactive),-2.4e-05 (inactive),0.00509 (inactive),10.3% (inactive),6.87% (inactive)
COc1ccc(C2CC(c3ccc(OC)cc3)n3nc(N)nc3N2)cc1 (stereo unspecified),595,6.1% (inactive),-5.1% (inactive),99.7,28.5% (inactive),102,-0.595 (inactive),-3.1e-05 (inactive),0.00691 (inactive),6.72% (inactive),20.7% (inactive)
O=C(Nc1cnccn1)c1cccs1,655,-17.2% (inactive),-13.1% (inactive),122,-34.1% (inactive),110,-0.517 (inactive),-2.8e-05 (inactive),0.00591 (inactive),10.2% (inactive),12.3% (inactive)
CN(C(=O)c1ccco1)c1nnc(C23CC4CC(CC(C4)C2)C3)s1,681,-10% (inactive),-1.7% (inactive),110,-1.5% (inactive),126,-0.408 (inactive),-1.5e-05 (inactive),0.00459 (inactive),-30.3% (inactive),-32.2% (inactive)
CCc1nc(C)c(C#N)c2cc(OC)c(OC)cc12,387,-1.1% (inactive),-2.1% (inactive),79.3,-7.1% (inactive),97.7,-0.446 (inactive),-7.7e-05 (inactive),0.00607 (inactive),15.2% (inactive),21.3% (inactive)
Nc1nc(Nc2cccc3ccccc23)nc(C2CCCC2=O)n1 (stereo unspecified),349,1.8% (inactive),-7% (inactive),97.3,-38.8% (inactive),109,-0.312 (inactive),-7e-05 (inactive),0.00598 (inactive),4.53% (inactive),13.8% (inactive)
COc1cccc(C2CC(=O)Nc3cc4c(cc32)OCCO4)c1OC(C)C (stereo unspecified),556,1.9% (inactive),7.2% (inactive),119,-18.7% (inactive),104,-0.497 (inactive),-6e-05 (inactive),0.00619 (inactive),9.49% (inactive),17.8% (inactive)
Cc1cc(C)n2nc[n+](C)c2n1,685,-12.9% (inactive),-10% (inactive),103,-17.6% (inactive),120,-0.537 (inactive),3.6e-05 (inactive),0.0066 (inactive),-6.03% (inactive),-6.5% (inactive)
O=C(NCCO)c1cc2ccccc2cc1O,489,-8.2% (inactive),23.4% (inactive),85.8,-92.3% (inactive),109,-0.47 (inactive),-2.1e-05 (inactive),0.00658 (inactive),-5.48% (inactive),-4.78% (inactive)
COc1cc(C(=O)Nc2cccc(-c3nc4cc(C)ccc4o3)c2)cc(OC)c1OC,507,7% (inactive),-1.2% (inactive),90.7,-126% (inactive),126,-0.582 (inactive),-3.2e-05 (inactive),0.0093 (inactive),0.465% (inactive),-22.5% (inactive)
Cc1ccc(C)c(N2CCN(C(=O)CCCn3c(=S)[nH]c4cc5c(cc4c3=O)OCO5)CC2)c1,494,2.5% (inactive),-3.8% (inactive),109,-37.7% (inactive),114,-0.433 (inactive),1.2e-05 (inactive),0.00641 (inactive),0.122% (inactive),17.7% (inactive)
CC1Cc2nc(SCC(=O)Nc3ccccc3F)n(C)c(=O)c2S1 (stereo unspecified),385,4.4% (inactive),-9.2% (inactive),98.4,-15% (inactive),113,-0.505 (inactive),-2.1e-05 (inactive),0.00529 (inactive),10.7% (inactive),3.28% (inactive)
c1ccc2c(c1)Cc1cc(CN3CCOCC3)ccc1-2,343,-8% (inactive),-2.2% (inactive),110,-77.5% (inactive),128,-0.415 (inactive),-8.5e-05 (inactive),0.00531 (inactive),-50.9% (inactive),-105% (inactive)
Cc1cc(C(N)=O)c2cc(Br)ccc2n1,367,5.5% (inactive),0.7% (inactive),94.5,-54% (inactive),120,-0.436 (inactive),-5.1e-05 (inactive),0.0072 (inactive),4.62% (inactive),32.5% (inactive)
O=C(NCC1CCCO1)C1CCN(c2ccc(S(=O)(=O)N3CCCC3)cc2)CC1 (stereo unspecified),446,8.5% (inactive),-5.9% (inactive),103,-38.5% (inactive),108,-0.434 (inactive),-3.3e-05 (inactive),0.0046 (inactive),5.23% (inactive),21.3% (inactive)
O=C(Nc1ccc2c(c1)OCO2)OCc1ccccc1,449,1.6% (inactive),-6% (inactive),101,8.4% (inactive),101,-0.439 (inactive),-5.5e-05 (inactive),0.0049 (inactive),-47.7% (inactive),-107% (inactive)
Cc1nc2ncnn2c(Nc2ccc3c(c2)OCCO3)c1C,233,-9.3% (inactive),1.4% (inactive),87.4,-57.1% (inactive),97.7,-0.614 (inactive),-4.3e-05 (inactive),0.00442 (inactive),9.15% (inactive),-0.101% (inactive)
CCOC(=O)C1CCCN(CCCc2ccccc2)C1 (stereo unspecified),361,-17.4% (inactive),-1.3% (inactive),118,-32.5% (inactive),108,-0.438 (inactive),-2.5e-05 (inactive),0.00567 (inactive),6.58% (inactive),38% (inactive)
CC1CN(Cc2nc3c(c(=O)[nH]c(=O)n3C)n2CC(N)=O)CC(C)O1 (stereo unspecified),780,-7.4% (inactive),-1.9% (inactive),112,-33% (inactive),111,-0.567 (inactive),-3.9e-05 (inactive),0.00597 (inactive),12.8% (inactive),20.4% (inactive)
CC1(C)NC(=O)N(CC(O)CN2CCCCC2)C1=O (stereo unspecified),658,1.6% (inactive),10.5% (inactive),93.2,36.5% (inactive),109,-0.47 (inactive),-1.7e-06 (inactive),0.00522 (inactive),-4.08% (inactive),-0.921% (inactive)
